Measurements as given in PubChem BioAssay (NCATS).
Results filed as inconclusive are left out. A call without a number means that no potency is given here. The source made the active and inactive calls. Calls come from the whole dose curve; as a rule, active = well fitted curve in the direction sought with a large enough effect; inconclusive = small, poorly fitted or top-dose-only effect, or another doubt; inactive = no such curve, though single readings can be large; an effect the other way counts as inactive or inconclusive.

Key:
[1] = qHTS of pediatric cancer cell lines to identify multiple opportunities for drug repurposing: Primary screen for SK-N-MC cells (AID 1347093)
Procedure, shortened: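 Metabolically active cells were quantified by ATP-dependent luminescence (CellTiter-Glo, 15 min at room temperature) following 48 h treatment. Cells had been plated at 500-1,000 per well and settled for 5 h beforehand.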

[2] = qHTS of pediatric cancer cell lines to identify multiple opportunities for drug repurposing: Primary screen for BT-37 cells (AID 1347094)
Procedure, shortened: (§1)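 ATP-based luminescence (CellTiter-Glo) quantifies viability after a 48-hour exposure. Compounds are dosed across 8 or 11 final concentrations; DMSO and 2.3 µM bortezomib serve as controls.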

[3] = qHTS of pediatric cancer cell lines to identify multiple opportunities for drug repurposing: Primary screen for NB-EBc1 cells (AID 1347095)
Procedure, shortened: as §1

[4] = qHTS of pediatric cancer cell lines to identify multiple opportunities for drug repurposing: Primary screen for Saos-2 cells (AID 1347097); note: nearly all actives have a fitted effect of over 40% in size
Procedure, shortened: as §1

[5] = qHTS of pediatric cancer cell lines to identify multiple opportunities for drug repurposing: Primary screen for SK-N-SH cells (AID 1347098); note: nearly all actives have a fitted effect of over 65% in size
Procedure, shortened: (§2)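 Cells (500-1,000/well) rested 5 h, then received compounds for 48 h; metabolically active cells were measured by CellTiter-Glo luminescence. Final concentrations spanned up to 46 µM (MIPE, 11-point) or 0.59 nM-46 µM (NPC, 8-point) in primary screens, 11-point in follow-ups.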

[6] = qHTS of pediatric cancer cell lines to identify multiple opportunities for drug repurposing: Primary screen for NB1643 cells (AID 1347099); note: nearly all actives have a fitted effect of over 50% in size
Procedure, shortened: as §1

[7] = qHTS of pediatric cancer cell lines to identify multiple opportunities for drug repurposing: Primary screen for LAN-5 cells (AID 1347100)
Procedure, shortened: (§3)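 Viability after 48 h compound treatment at 37C, 500-1,000 cells/well, read as ATP luminescence with CellTiter-Glo. Primary screens used 11-point (MIPE, 0.78 nM-46 µM) or 8-point (NPC, 0.59 nM-46 µM) final concentrations; follow-up screens used 11-point dilutions.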

[8] = qHTS of pediatric cancer cell lines to identify multiple opportunities for drug repurposing: Primary screen for BT-12 cells (AID 1347101); note: nearly all actives have a fitted effect of over 25% in size
Procedure, shortened: as §2

[9] = qHTS of pediatric cancer cell lines to identify multiple opportunities for drug repurposing: Primary screen for Rh18 cells (AID 1347102); note: nearly all actives have a fitted effect of over 65% in size
Procedure, shortened: as §3

[10] = qHTS of pediatric cancer cell lines to identify multiple opportunities for drug repurposing: Primary screen for U-2 OS cells (AID 1347096); note: nearly all actives have a fitted effect of over 50% in size
Procedure, shortened: as §3
Potency is the fitted concentration of half-maximal effect.

SMILES	Potency [1]	Potency [2]	Potency [3]	Potency [4]	Potency [5]	Potency [6]	Potency [7]	Potency [8]	Potency [9]	Potency [10]
O=S(=O)(O)NC1CCCCC1	inactive	inactive	inactive	inactive	inactive	inactive	inactive	inactive	inactive	
CCN(CC)CCNC(=O)c1c(C)[nH]c(/C=C2\C(=O)Nc3ccc(F)cc32)c1C	2.37 µM (active)	17.4 µM (active)		21.1 µM (active)	inactive		11.9 µM (active)	21.9 µM (active)		21.1 µM (active)
COc1ccccc1O	inactive	inactive	inactive	inactive	inactive	inactive		inactive		
O=C(O)[C@H](O)c1ccccc1	inactive		inactive	inactive		inactive	inactive	inactive		inactive
CCCCCCCCCCCCCCCC(=O)NCCO	inactive	inactive	inactive	inactive	inactive	inactive	inactive	inactive	inactive	
Cc1c(Cl)cccc1Nc1ccccc1C(=O)O	18.8 µM (active)	inactive			inactive		inactive	inactive	inactive	
C[C@@H](O)[C@H](N)C(=O)O	inactive	inactive	inactive		inactive	inactive	inactive	inactive	inactive	
O=C(Oc1ccccc1C(=O)O)c1ccccc1O	inactive	inactive	inactive	inactive	inactive	inactive		inactive	inactive	
CCCCN(CCCC)CC(O)c1cc(Cl)cc2c1-c1ccc(Cl)cc1/C2=C/c1ccc(Cl)cc1 (stereo unspecified)	inactive		inactive			inactive			21.1 µM (active)	inactive
O=C1N=C(O)CN1/N=C/c1ccc(-c2ccc([N+](=O)[O-])cc2)o1	5.31 µM (active)	inactive		inactive	inactive	inactive	inactive	inactive	inactive	inactive
CCCCOc1cc(C(=O)OCCN(CC)CC)ccc1N	inactive	inactive	inactive	inactive	inactive	inactive	inactive	inactive	inactive	
O=Cc1ccccc1C=O	inactive	inactive	inactive	inactive	inactive	inactive	inactive	inactive		
CN1CCC[C@@H]1Cc1c[nH]c2ccc(CCS(=O)(=O)c3ccccc3)cc12	inactive	inactive	inactive	inactive	inactive	inactive	inactive	inactive	inactive	
NC(=O)N/N=C/c1ccc([N+](=O)[O-])o1	inactive		inactive	inactive	inactive	inactive	inactive		inactive	inactive
CN(C)CCC=C1c2ccccc2CCc2ccccc21						inactive				inactive
CN(C)CCCN1c2ccccc2Sc2ccc(Cl)cc21					6.12 µM (active)					inactive
O=C1OC(OC(=O)c2cccnc2Nc2cccc(C(F)(F)F)c2)c2ccccc21 (stereo unspecified)		inactive	inactive	inactive	inactive	inactive	inactive	inactive	inactive	
Cc1cc(C(C#N)c2ccc(Cl)cc2)c(Cl)cc1NC(=O)c1cc(I)cc(I)c1O (stereo unspecified)				26.6 µM (active)					inactive	
COC(=O)[C@H]1[C@H]2C[C@@H]3c4[nH]c5cc(OC)ccc5c4CCN3C[C@H]2C[C@@H](OC(=O)COc2ccc(OC)cc2)[C@@H]1OC		inactive	inactive	inactive	inactive	inactive	inactive	inactive	inactive	inactive
[Cl][In]([Cl])[Cl]			inactive	8.63 µM (active)		inactive		inactive		
O=C(CCCN1CCN(c2ccccn2)CC1)c1ccc(F)cc1		inactive	inactive			inactive	inactive		inactive	
CNCCCC1c2ccccc2C=Cc2ccccc21	11.9 µM (active)		inactive			inactive				
CNCC(O)c1ccc(O)c(O)c1 (stereo unspecified)		inactive	inactive	26.6 µM (active)		inactive	inactive	inactive		inactive
CC1=C(/C=C/C(C)=C/C=C/C(C)=C/C(=O)O)C(C)(C)CCC1		inactive	inactive	inactive		inactive	inactive	inactive	inactive	inactive
CCN(CC)CCSC(=O)C(c1ccccc1)c1ccccc1		inactive	23.7 µM (active)	inactive		23.7 µM (active)		inactive	inactive	inactive
